Source: ChEMBL document CHEMBL1961873, “Compounds: GSK PKIS; Assays: Nanosyn kinase panel” (2012)

Legend:
[1] = target: MAP/microtubule affinity-regulating kinase 3 (Homo sapiens) (UniProt P27448); conditions: at 1 µM;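 note: reported values are averaged percent inhibition of MARK3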
[2] = target: T1, MAP/microtubule affinity-regulating kinase 4 (Homo sapiens) (UniProt Q96L34); conditions: at 0.1 µM
T1 sequence (whole entry): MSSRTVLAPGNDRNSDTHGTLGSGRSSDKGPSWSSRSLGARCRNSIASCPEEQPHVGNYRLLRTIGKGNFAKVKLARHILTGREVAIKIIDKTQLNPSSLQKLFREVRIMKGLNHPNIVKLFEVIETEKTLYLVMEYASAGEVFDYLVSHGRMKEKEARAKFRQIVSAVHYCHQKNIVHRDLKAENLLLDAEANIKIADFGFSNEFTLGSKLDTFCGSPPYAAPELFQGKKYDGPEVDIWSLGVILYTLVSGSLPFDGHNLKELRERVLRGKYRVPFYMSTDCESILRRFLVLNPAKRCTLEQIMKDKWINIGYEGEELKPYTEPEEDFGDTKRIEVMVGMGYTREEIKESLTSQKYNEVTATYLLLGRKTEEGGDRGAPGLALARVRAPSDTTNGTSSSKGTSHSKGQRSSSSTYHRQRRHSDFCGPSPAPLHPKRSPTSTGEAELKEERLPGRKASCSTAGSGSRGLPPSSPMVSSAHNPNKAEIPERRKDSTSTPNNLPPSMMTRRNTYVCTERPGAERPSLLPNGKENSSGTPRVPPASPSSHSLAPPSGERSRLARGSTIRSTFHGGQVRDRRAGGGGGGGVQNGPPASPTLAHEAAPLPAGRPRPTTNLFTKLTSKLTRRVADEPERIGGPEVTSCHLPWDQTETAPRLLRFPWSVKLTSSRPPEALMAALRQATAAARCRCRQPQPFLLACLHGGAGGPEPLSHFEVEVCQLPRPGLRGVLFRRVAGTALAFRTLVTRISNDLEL

[3] = target: T1, MAP/microtubule affinity-regulating kinase 4 (Homo sapiens); conditions: at 1 µM
[4] = target: Maternal embryonic leucine zipper kinase (Homo sapiens) (UniProt Q14680); conditions: at 0.1 µM
Chain of Maternal embryonic leucine zipper kinase (Homo sapiens) (Q14680 whole entry, looked up): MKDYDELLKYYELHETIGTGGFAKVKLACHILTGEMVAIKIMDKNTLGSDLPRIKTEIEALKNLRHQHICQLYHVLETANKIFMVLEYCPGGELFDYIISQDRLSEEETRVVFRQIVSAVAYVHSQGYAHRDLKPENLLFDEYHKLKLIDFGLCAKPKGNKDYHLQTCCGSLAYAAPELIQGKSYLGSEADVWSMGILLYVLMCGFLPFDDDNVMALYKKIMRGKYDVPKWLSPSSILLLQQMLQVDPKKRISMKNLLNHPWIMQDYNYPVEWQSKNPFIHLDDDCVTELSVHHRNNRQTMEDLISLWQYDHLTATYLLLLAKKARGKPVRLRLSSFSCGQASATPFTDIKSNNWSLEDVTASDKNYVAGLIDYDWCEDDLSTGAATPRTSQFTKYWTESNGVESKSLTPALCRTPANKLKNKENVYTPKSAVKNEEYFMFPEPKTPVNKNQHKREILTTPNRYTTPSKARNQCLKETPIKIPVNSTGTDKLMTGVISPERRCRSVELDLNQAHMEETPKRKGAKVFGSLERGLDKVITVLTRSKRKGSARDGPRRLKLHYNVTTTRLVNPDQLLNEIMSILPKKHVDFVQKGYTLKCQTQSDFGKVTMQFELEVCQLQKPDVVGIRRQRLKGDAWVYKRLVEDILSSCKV

[5] = target: Maternal embryonic leucine zipper kinase (Homo sapiens) (UniProt Q14680); conditions: at 1 µM
[6] = target: MAP kinase-interacting serine/threonine-protein kinase 1 (Homo sapiens) (UniProt Q9BUB5); conditions: at 0.1 µM
Chain of MAP kinase-interacting serine/threonine-protein kinase 1 (Homo sapiens) (Q9BUB5 whole entry, looked up): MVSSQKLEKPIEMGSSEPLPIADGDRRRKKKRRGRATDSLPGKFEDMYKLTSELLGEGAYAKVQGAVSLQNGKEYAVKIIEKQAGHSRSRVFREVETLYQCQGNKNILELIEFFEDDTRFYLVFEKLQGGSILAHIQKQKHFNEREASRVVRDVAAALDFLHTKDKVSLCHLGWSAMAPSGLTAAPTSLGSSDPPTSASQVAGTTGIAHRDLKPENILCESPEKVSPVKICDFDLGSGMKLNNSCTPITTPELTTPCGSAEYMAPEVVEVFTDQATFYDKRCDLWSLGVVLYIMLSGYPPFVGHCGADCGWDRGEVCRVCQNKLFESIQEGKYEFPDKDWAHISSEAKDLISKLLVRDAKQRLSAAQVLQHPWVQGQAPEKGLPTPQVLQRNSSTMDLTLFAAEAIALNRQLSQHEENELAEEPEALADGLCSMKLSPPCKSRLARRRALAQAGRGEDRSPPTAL

[7] = target: MAP kinase-interacting serine/threonine-protein kinase 1 (Homo sapiens) (UniProt Q9BUB5); conditions: at 1 µM
[8] = target: MAP kinase-interacting serine/threonine-protein kinase 2 (Homo sapiens) (UniProt Q9HBH9); conditions: at 0.1 µM
Chain of MAP kinase-interacting serine/threonine-protein kinase 2 (Homo sapiens) (Q9HBH9 whole entry, looked up): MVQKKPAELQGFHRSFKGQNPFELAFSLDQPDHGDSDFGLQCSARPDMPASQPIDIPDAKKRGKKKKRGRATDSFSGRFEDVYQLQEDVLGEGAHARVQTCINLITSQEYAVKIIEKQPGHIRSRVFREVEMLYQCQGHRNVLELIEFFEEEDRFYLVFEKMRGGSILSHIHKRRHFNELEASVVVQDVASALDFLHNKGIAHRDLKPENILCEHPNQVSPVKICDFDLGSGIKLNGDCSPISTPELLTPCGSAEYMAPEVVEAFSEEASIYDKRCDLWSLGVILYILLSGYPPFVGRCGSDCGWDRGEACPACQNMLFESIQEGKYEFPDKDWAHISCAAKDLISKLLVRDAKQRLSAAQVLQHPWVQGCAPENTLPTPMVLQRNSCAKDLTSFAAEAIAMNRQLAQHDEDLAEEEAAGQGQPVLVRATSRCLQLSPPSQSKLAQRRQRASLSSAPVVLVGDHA

[9] = target: MAP kinase-interacting serine/threonine-protein kinase 2 (Homo sapiens) (UniProt Q9HBH9); conditions: at 1 µM
[10] = target: Serine/threonine-protein kinase MARK2 (Homo sapiens) (UniProt Q7KZI7); conditions: at 0.1 µM
Chain of Serine/threonine-protein kinase MARK2 (Homo sapiens) (Q7KZI7 whole entry, the tested form may be a part): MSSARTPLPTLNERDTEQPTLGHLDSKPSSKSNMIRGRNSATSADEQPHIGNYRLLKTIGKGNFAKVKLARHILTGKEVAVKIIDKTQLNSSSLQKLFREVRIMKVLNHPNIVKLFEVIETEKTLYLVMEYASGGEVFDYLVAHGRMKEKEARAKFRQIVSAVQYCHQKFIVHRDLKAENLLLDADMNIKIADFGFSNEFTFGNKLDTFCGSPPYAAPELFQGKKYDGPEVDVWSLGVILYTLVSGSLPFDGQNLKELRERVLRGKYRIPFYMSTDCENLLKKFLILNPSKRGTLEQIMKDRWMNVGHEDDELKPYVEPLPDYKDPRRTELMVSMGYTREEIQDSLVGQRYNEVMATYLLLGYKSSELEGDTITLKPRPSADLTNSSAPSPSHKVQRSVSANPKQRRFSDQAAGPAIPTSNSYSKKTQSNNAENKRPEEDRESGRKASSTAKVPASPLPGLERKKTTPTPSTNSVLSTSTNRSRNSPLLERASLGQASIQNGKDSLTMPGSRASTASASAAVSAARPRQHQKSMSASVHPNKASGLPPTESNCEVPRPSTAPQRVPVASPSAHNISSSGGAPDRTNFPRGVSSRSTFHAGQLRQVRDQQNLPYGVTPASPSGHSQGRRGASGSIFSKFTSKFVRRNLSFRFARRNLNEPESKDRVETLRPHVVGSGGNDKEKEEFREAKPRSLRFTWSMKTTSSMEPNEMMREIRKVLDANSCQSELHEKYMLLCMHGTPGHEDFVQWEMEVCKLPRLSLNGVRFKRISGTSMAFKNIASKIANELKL

[11] = target: Serine/threonine-protein kinase MARK2 (Homo sapiens) (UniProt Q7KZI7); conditions: at 1 µM
[12] = target: PAS domain-containing serine/threonine-protein kinase (Homo sapiens) (UniProt Q96RG2); conditions: at 0.1 µM
[13] = target: PAS domain-containing serine/threonine-protein kinase (Homo sapiens) (UniProt Q96RG2); conditions: at 1 µM
[14] = target: Phosphorylase b kinase gamma catalytic chain, skeletal muscle/heart isoform (Homo sapiens) (UniProt Q16816); conditions: at 0.1 µM
Chain of Phosphorylase b kinase gamma catalytic chain, skeletal muscle/heart isoform (Homo sapiens) (Q16816 whole entry, looked up, canonical isoform): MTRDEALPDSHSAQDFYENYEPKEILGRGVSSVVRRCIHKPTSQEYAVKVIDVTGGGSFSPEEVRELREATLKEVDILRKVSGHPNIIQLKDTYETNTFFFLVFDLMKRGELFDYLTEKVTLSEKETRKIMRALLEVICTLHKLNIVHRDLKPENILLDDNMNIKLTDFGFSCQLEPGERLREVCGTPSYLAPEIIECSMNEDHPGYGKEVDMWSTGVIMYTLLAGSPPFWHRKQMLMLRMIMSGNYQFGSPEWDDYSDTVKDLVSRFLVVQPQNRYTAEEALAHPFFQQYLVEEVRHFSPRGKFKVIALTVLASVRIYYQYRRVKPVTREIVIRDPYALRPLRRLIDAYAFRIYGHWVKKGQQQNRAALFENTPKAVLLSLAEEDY

[15] = target: Phosphorylase b kinase gamma catalytic chain, skeletal muscle/heart isoform (Homo sapiens) (UniProt Q16816); conditions: at 1 µM
[16] = target: T2, Phosphorylase b kinase gamma catalytic chain, liver/testis isoform (Homo sapiens) (UniProt P15735); conditions: at 0.1 µM
T2 sequence (whole entry): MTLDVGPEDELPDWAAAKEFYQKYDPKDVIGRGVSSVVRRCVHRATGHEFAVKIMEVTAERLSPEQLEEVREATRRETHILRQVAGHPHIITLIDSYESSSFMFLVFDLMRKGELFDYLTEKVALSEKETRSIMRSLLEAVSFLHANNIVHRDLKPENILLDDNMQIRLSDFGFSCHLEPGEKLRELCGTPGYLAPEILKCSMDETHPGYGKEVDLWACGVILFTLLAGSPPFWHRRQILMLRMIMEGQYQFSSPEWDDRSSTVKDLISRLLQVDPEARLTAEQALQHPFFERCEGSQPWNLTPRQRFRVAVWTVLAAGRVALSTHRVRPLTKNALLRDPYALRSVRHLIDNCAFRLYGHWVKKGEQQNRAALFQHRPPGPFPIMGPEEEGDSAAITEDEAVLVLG

[17] = target: T2, Phosphorylase b kinase gamma catalytic chain, liver/testis isoform (Homo sapiens); conditions: at 1 µM
[18] = target: Serine/threonine-protein kinase pim-1 (Homo sapiens) (UniProt P11309); conditions: at 0.1 µM
Chain of Serine/threonine-protein kinase pim-1 (Homo sapiens) (P11309 whole entry, looked up): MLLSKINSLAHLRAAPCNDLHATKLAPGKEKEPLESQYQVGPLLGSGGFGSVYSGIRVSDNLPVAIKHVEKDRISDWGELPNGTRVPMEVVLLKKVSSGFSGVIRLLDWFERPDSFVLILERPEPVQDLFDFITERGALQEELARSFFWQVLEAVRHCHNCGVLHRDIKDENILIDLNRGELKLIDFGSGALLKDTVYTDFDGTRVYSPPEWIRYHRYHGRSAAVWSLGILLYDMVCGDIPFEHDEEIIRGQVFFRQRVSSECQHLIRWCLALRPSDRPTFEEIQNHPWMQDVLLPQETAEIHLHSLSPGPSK

[19] = target: Serine/threonine-protein kinase pim-1 (Homo sapiens) (UniProt P11309); conditions: at 1 µM
[20] = target: Serine/threonine-protein kinase pim-2 (Homo sapiens) (UniProt Q9P1W9); conditions: at 0.1 µM;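 note: reported value is the mean percent inhibition of PIM2, measured in the GSK PKIS kinase inhibitor set screen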
Chain of Serine/threonine-protein kinase pim-2 (Homo sapiens) (Q9P1W9 whole entry, looked up): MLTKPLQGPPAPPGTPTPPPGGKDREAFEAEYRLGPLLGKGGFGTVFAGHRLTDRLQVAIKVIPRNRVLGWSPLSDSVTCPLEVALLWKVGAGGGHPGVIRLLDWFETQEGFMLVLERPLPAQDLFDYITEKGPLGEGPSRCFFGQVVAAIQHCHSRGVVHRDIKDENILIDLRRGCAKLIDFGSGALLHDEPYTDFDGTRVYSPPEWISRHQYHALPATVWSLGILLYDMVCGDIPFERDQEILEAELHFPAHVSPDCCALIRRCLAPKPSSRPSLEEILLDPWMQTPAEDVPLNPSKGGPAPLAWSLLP

Chain of MAP/microtubule affinity-regulating kinase 3 (Homo sapiens) (P27448 whole entry, looked up): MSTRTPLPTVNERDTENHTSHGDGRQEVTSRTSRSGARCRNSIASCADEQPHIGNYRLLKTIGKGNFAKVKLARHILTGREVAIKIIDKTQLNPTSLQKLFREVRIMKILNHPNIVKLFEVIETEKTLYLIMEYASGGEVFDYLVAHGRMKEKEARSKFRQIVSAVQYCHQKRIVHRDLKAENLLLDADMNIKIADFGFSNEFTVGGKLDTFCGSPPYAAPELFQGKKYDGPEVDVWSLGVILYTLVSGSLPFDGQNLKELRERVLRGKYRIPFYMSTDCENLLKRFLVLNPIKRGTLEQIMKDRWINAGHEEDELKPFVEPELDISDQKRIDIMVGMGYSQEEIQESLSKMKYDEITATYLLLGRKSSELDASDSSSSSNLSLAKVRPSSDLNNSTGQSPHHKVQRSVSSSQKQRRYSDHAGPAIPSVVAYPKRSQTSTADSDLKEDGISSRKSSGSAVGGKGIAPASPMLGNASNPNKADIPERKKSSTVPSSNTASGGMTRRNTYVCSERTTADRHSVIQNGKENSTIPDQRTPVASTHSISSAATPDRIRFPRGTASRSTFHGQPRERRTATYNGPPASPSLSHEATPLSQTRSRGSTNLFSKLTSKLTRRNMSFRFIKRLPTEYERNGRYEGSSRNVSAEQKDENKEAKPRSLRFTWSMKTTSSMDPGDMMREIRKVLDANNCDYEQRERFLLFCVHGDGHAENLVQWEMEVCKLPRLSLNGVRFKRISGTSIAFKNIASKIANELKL

Row | SMILES | inhibition [1] [%] | inhibition [2] [%] | inhibition [3] [%] | inhibition [4] [%] | inhibition [5] [%] | inhibition [6] [%] | inhibition [7] [%] | inhibition [8] [%] | inhibition [9] [%] | inhibition [10] [%] | inhibition [11] [%] | inhibition [12] [%] | inhibition [13] [%] | inhibition [14] [%] | inhibition [15] [%] | inhibition [16] [%] | inhibition [17] [%] | inhibition [18] [%] | inhibition [19] [%] | inhibition [20] [%]
1 | COc1ccc(-c2nn3ncccc3c2-c2ccnc(Nc3ccc(F)c(F)c3)n2)cc1 | 10.5 | 1.45 | 1.84 | 3.07 | 4.64 | 2.98 | 6.32 | 2.16 | 6.26 | 0.52 | 0.59 | 1.16 | 1.41 | 8.48 | 10.2 | 4.94 | 9.5 | 0.43 | 0.69 | 1.57
2 | N#Cc1ccc2c(-c3ccnc(NC4CC4)n3)c(-c3ccc(F)cc3)nn2c1 | 0.43 | 0.81 | 0.11 | -0.07 | -2.83 | 1.98 | 0.7 | -0.74 | 1.03 | -0.15 | 0.62 | 1.11 | 0.62 | 0.42 | 2.62 | 1.29 | 0.44 | -0.01 | -1.52 | -0.15
3 | CCCNc1cccc(-n2ncc3c(N/N=C/c4ccncc4)ncnc32)c1 | 9.23 | 0.58 | 9.44 | -0.14 | 3.93 | 31.2 | 69.1 | 37.6 | 72.2 | 0.04 | 4.97 | 1.18 | 3.05 | 2.76 | 19.5 | 2.56 | 7.69 | 0.64 | 1.01 | 1.23
4 | CS(=O)(=O)CCNCc1ccoc1-c1ccc2ncnc(Nc3ccc(OCc4ccccc4)cc3)c2c1 | -1.52 | -0.56 | -0.4 | -0.71 | -0.61 | 2 | 4.19 | 0.34 | 5.82 | -1.43 | -2.18 | 1.27 | 0.16 | 2.12 | 3.12 | 0.65 | 0.15 | 0.23 | -0.94 | 0.1
5 | CC1(C)CC(n2cnc(-c3ccc(F)cc3)c2-c2ccnc(N)n2)CC(C)(C)N1 | 1.48 | 1.1 | 1.23 | 2.12 | 3.51 | 1.11 | 2.81 | 0.35 | 0.79 | 0.16 | 0.44 | -1.3 | -0.73 | 3.51 | 2.36 | -0.42 | -1.13 | 0.93 | 1.49 | 0.4
6 | CCOc1ccc2c(-c3ccnc(Nc4cc(OC)cc(C(F)(F)F)c4)n3)cnn2n1 | -0.83 | -0.72 | 2.36 | 3.83 | 10.3 | 4.65 | 8.47 | 2.3 | 4.37 | 0.85 | 1.23 | 0 | 0.64 | 1.57 | 0.94 | 0.61 | 0.99 | 0.51 | -0.17 | -0.46
7 | COC(=O)Nc1nc2ccc(Oc3ccc(NC(=O)Nc4cc(C(F)(F)F)ccc4F)cc3)cc2s1 | -0.18 | -0.51 | 0.37 | 1.63 | 3.51 | 4.79 | 15.7 | 2.41 | 7.88 | -8.34 | -0.26 | -0.29 | -0.57 | -9.77 | 1.81 | -0.83 | -1.17 | 0.9 | 1.19 | -0.21
8 | NC(=O)c1ccc2c(-c3ccnc(NCCCO)n3)c(-c3ccc(F)cc3)nn2c1 | 21.9 | 1.93 | 2.67 | 6.11 | 6.85 | 4.56 | 13.4 | 3.16 | 7.35 | 1.93 | 1.98 | 0.06 | -1.12 | 6.92 | 7.38 | 5.28 | 2.16 | 1.1 | 0.82 | -0.18
9 | CN(C)CCNC(=O)Nc1ccc(N(C)c2ccnc(Nc3ccc(CS(C)(=O)=O)cc3)n2)cc1 | 6.62 | 1.9 | 8.9 | 4.26 | 16.1 | 1.51 | 3.79 | 0.95 | 5.14 | 2.5 | 7.11 | 1.26 | -0.25 | 2.14 | 4.59 | 4.64 | 1.59 | 1.06 | 1.39 | 0.27
10 | CC1=C(C(=O)Nc2ccc3[nH]ncc3c2)C(c2ccc(F)cc2)N=C(c2ccc(C(F)(F)F)nc2)N1 (stereo not given) | 1.71 | 0.35 | 2.44 | 2.15 | 5.11 | 2.55 | 4.82 | 0.9 | 3.32 | -1.01 | 2.79 | -0.13 | -0.98 | 0.36 | 1.77 | 1.74 | -0.23 | 0.3 | -0.09 | 0.44
11 | CC1=C(C(=O)Nc2ccc3[nH]nc(C)c3c2)C(c2ccc(C(F)(F)F)cc2)CC(=O)N1 (stereo not given) | 5.26 | -0.05 | 3.18 | 3.65 | 18 | 3.53 | 6.23 | 1.45 | 4.23 | 0.75 | 4.76 | 0.2 | -1.78 | 4.32 | 0.7 | 2.48 | -2.45 | 1.05 | 0 | 0
12 | N#Cc1cccc(Nc2ncc(-c3ccccc3)o2)c1 | 7.34 | -0.09 | 1.81 | -0.12 | 2.2 | 2.67 | 10.1 | 2.19 | 8.7 | -0.17 | -0.47 | 0.37 | 2.05 | 2.95 | 12.9 | 1.85 | 6.04 | 0.15 | 0.29 | 0.1
13 | COc1cc(N2CCN(C(C)C)CC2)ccc1Nc1nc(Nc2cccc3ncccc23)c2cc[nH]c2n1 | 3.2 | 0.47 | 1.44 | -0.58 | 3.21 | 0.05 | 2.31 | -0.09 | 1.91 | -0.66 | 1.39 | -0.26 | -0.72 | 2.93 | 28.6 | -1.68 | 0.96 | 0.12 | 0.51 | -0.9
